Among the data in PubChem BioAssay (NCI) are growth values, retold here.

The panel holds about 83,000 compounds, 20% with a hit somewhere; the sample as a whole holds those more often.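 48-hour exposure, single concentration, 96-well plates; percent growth endpoint where 0 means no net growth. Active: below 10.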 A number with no mark means an inactive call. Active and inactive are the calls of the source.

Test systems include NCI-H23 lung; NCI-H226 lung; NCI-H322M lung; HOP-62 NSCLC; NCI-H460 lung; HOP-92 NSCLC; NCI-H522 lung; A549/ATCC NSCLC; 786-0 renal; DU-145 prostate; K-562 leukemia; MALME-3M melanoma; MDA-MB-231 breast; RXF 393 renal; SF-268 CNS; SF-295 CNS; SF-539 CNS; UACC-257 melanoma; M14 melanoma.
Holding throughout (assay): NCI-60 one-dose screen, 48 h (100 = growth as untreated, 0 = no growth, -100 = all killed)
Holding throughout (conditions): 10 µM unless noted

Regarding `O=C(Nc1cccnc1Nc1ccccc1)c1cn(Cc2cccc(Oc3ccccc3)c2)nn1`, the growth is 68.3% in the experiment on NCI-H23 lung; 64.7% in the experiment with NCI-H226 lung; 71.8% in the experiment on NCI-H322M lung; 78.6% in the experiment with HOP-62 NSCLC; 42.6% with NCI-H460 lung; 71.2% with HOP-92 NSCLC. For the same molecule, the growth is 61.3% in the experiment on NCI-H522 lung; 57.9% in the experiment on A549/ATCC NSCLC; 56.7% with 786-0 renal; 69.8% in the experiment on DU-145 prostate; 33% with K-562 leukemia; 56.3% with MALME-3M melanoma. Further, the growth was 57.3% in the experiment with MDA-MB-231 breast; 50.1% in the experiment with RXF 393 renal; 53.6% with SF-268 CNS; 52.3% in the experiment with SF-295 CNS; 42% with SF-539 CNS; 73% in the experiment with UACC-257 melanoma. The growth in the experiment with M14 melanoma is 27.5%.

Turning to `COc1ccc(/C=N/Nc2c3ccccc3nc3ccccc23)cc1`, the growth was 88.3% in the experiment with NCI-H23 lung; 83.4% with NCI-H226 lung; 101% with NCI-H322M lung; 98% in the experiment with HOP-62 NSCLC; 99.5% in the experiment on NCI-H460 lung; 90.2% in the experiment with HOP-92 NSCLC. Moreover, the growth was 90.7% in the experiment on NCI-H522 lung; 96.5% in the experiment with A549/ATCC NSCLC; 90.8% in the experiment with 786-0 renal; 90.4% in the experiment with DU-145 prostate; 87.9% in the experiment with K-562 leukemia; 105% with MALME-3M melanoma. Moreover, the growth is 93.9% in the experiment with MDA-MB-231 breast; 103% in the experiment on RXF 393 renal; 96% in the experiment on SF-268 CNS; 90.3% in the experiment with SF-295 CNS; 95.4% in the experiment with SF-539 CNS; 103% in the experiment with UACC-257 melanoma. Also, in the experiment on M14 melanoma, the growth is 106%.

As to `CCNC(=O)N1CCc2c(Br)c3c(c(OC)c2C1Cc1ccc(OC)cc1)OCO3` (stereo unspecified), the growth with NCI-H23 lung is 60.8%; in the experiment with NCI-H226 lung, 70.8%; in the experiment on NCI-H322M lung, 52.9%; with HOP-62 NSCLC, 36.3%; with NCI-H460 lung, 15.2%; in the experiment on HOP-92 NSCLC, 40.6%. In addition, the growth with NCI-H522 lung was 25.5%; in the experiment with A549/ATCC NSCLC, 34.2%; in the experiment on 786-0 renal, 31.2%; in the experiment with DU-145 prostate, 54.5%; in the experiment on K-562 leukemia, 20%; with MALME-3M melanoma it was 33.8%. For the same molecule, the growth in the experiment with MDA-MB-231 breast is 47.3%; with RXF 393 renal, 17%; with SF-268 CNS it was 43.5%; in the experiment on SF-295 CNS it was 25.5%; in the experiment on SF-539 CNS, 22.6%; in the experiment with UACC-257 melanoma, 65.4%. The growth with M14 melanoma was 11.6%.

On to `Fc1ccc2[nH]cc(-c3nc(-c4c[nH]c5c(Cl)nccc45)cs3)c2c1`, for which the growth in the experiment on NCI-H23 lung was 60.4%; with NCI-H226 lung, 40%; in the experiment with NCI-H322M lung, 76.7%; in the experiment with HOP-62 NSCLC it was 57.1%; in the experiment with NCI-H460 lung, 4.9% (active); in the experiment with HOP-92 NSCLC, 36.4%. Besides, the growth in the experiment with NCI-H522 lung was 16.7%; with A549/ATCC NSCLC it was 22.5%; with 786-0 renal it was -19.4% (active); in the experiment with DU-145 prostate, 32%; in the experiment with K-562 leukemia, 11.8%; with MALME-3M melanoma, 74.3%. Besides, the growth was 13.7% in the experiment with MDA-MB-231 breast; 16.3% with RXF 393 renal; 67.2% with SF-268 CNS; 18.1% with SF-295 CNS; 41.1% in the experiment with SF-539 CNS; -38.3% (active) in the experiment with UACC-257 melanoma. Besides, the growth in the experiment on M14 melanoma is -5.3% (active).

Take `Cc1c2cnccc2c(C)c2c1c1cc(CO)ccc1n2C`: the growth in the experiment with NCI-H23 lung is -46.1% (active); in the experiment on NCI-H226 lung, -68.5% (active); in the experiment on NCI-H322M lung, -40.2% (active); with HOP-62 NSCLC it was -48.8% (active); with NCI-H460 lung it was -32.5% (active); in the experiment with HOP-92 NSCLC, -20% (active). The growth in the experiment with NCI-H522 lung is -72.6% (active); in the experiment with A549/ATCC NSCLC it was -28.2% (active); in the experiment on 786-0 renal, -13.1% (active); with DU-145 prostate it was -0.903% (active); in the experiment with K-562 leukemia it was 1.71% (active); in the experiment on MALME-3M melanoma, -87.6% (active). Besides, the growth in the experiment with MDA-MB-231 breast is -52.1% (active); in the experiment with RXF 393 renal, -84.7% (active); with SF-268 CNS it was -28.8% (active); in the experiment on SF-295 CNS it was -26.6% (active); in the experiment with SF-539 CNS, -68% (active); in the experiment on UACC-257 melanoma, -52.7% (active).

For the molecule `CCOC(=O)CC1CSC(N/N=C/c2ccc(F)c(Br)c2)=N1` (stereo unspecified), the growth in the experiment with NCI-H23 lung was 99.8%; in the experiment with NCI-H226 lung, 104%; with NCI-H322M lung it was 109%; in the experiment on HOP-62 NSCLC, 94.2%; in the experiment with NCI-H460 lung, 112%; in the experiment on HOP-92 NSCLC it was 105%. Moreover, the growth in the experiment with NCI-H522 lung is 86.2%; with A549/ATCC NSCLC, 91.2%; in the experiment with 786-0 renal it was 100%; with DU-145 prostate it was 103%; in the experiment on K-562 leukemia, 90.5%; in the experiment with MALME-3M melanoma, 101%. Moreover, the growth was 109% with MDA-MB-231 breast; 111% in the experiment with RXF 393 renal; 92.3% with SF-268 CNS; 96.8% in the experiment on SF-295 CNS; 106% in the experiment with SF-539 CNS; 103% with UACC-257 melanoma. In addition, the growth with M14 melanoma is 102%.

As for `N#Cc1c(-c2ccccc2)nc2c(c(-c3ccccc3)nn2-c2ccccc2)c1-c1ccc(N2CCCCC2)cc1`, the growth in the experiment with NCI-H23 lung was 93.9%; in the experiment on NCI-H226 lung it was 89.1%; in the experiment on NCI-H322M lung it was 97.2%; with HOP-62 NSCLC, 95.9%; with NCI-H460 lung it was 103%; in the experiment with HOP-92 NSCLC, 98.7%. Further, the growth in the experiment with NCI-H522 lung is 98.6%; with A549/ATCC NSCLC it was 87.9%; in the experiment with 786-0 renal, 98.5%; in the experiment with DU-145 prostate, 103%; in the experiment with K-562 leukemia, 92.7%; in the experiment on MALME-3M melanoma, 98.6%. Also, the growth in the experiment with MDA-MB-231 breast was 97.7%; in the experiment with RXF 393 renal, 115%; in the experiment with SF-268 CNS it was 101%; with SF-295 CNS, 97.9%; with SF-539 CNS it was 100%; with UACC-257 melanoma, 93.3%. For the same molecule, in the experiment with M14 melanoma, the growth is 90.8%.

Turning to `Fc1cccc(-c2nc(-c3c[nH]c4ncccc34)cs2)c1`, the growth was 64.2% [100 µM] in the experiment with NCI-H23 lung; 53.1% [100 µM] with NCI-H226 lung; 59.1% [100 µM] in the experiment on NCI-H322M lung; 48.9% [100 µM] in the experiment with HOP-62 NSCLC; 40.5% [100 µM] in the experiment with NCI-H460 lung; 38.3% [100 µM] in the experiment with HOP-92 NSCLC. Also, the growth with NCI-H522 lung was 81.5% [100 µM]; in the experiment with A549/ATCC NSCLC it was 33.9% [100 µM]; in the experiment on 786-0 renal, 62.3% [100 µM]; in the experiment with DU-145 prostate, 63.8% [100 µM]; in the experiment on K-562 leukemia, 94% [100 µM]; with MALME-3M melanoma it was 0.186% [100 µM] (active). Further, the growth in the experiment on MDA-MB-231 breast is 44.6% [100 µM]; in the experiment with RXF 393 renal, 51.7% [100 µM]; in the experiment with SF-268 CNS it was 45.5% [100 µM]; in the experiment with SF-295 CNS, 17.2% [100 µM]; with SF-539 CNS, 56.1% [100 µM]; with UACC-257 melanoma, 99.3% [100 µM]. Further, in the experiment with M14 melanoma, the growth was 22.2% [100 µM].
